This is an account of results in PubChem BioAssay.

The term remaining activity denotes the signal under treatment as a percentage of the control signal.

Values joined by “and” are separate entries in the source; they are usually repeats but may differ in a detail not shown here. Equal values may be shown once. Active and inactive are the calls of the source.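 Rule for the calls, unless noted: active = compounds whose cell count with miR-34 switched on is under 0.7 times the count with it off; inactive = the rest.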

For assay [1], the system named is Aerobactin synthetase IucA (Klebsiella pneumoniae). Briefly: IucA aerobactin synthetase inhibitors, biochemical, Tocris library, absorbance (AID 1345561; call rule not given here;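 note: 100% = enzyme without compound and 0% = no enzyme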). Conditions: purified IucA enzyme assay, absorbance (OD) read-out; stronger effect = lower value;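 tested at 8 µM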.
Assay [2] in a line: sensitizers of A549 cells to miR-34 induction, primary screen, imaging, A549 dox-inducible miR-34, nuclei and caspase counts (AID 1347080). As to conditions: A549 miR-34 inducible, Hoechst nuclei count, 48 h.
Assay [3] is described as follows: viability rescue of complex I mutant cybrids, primary screen, cell-based, galactose medium, ATP luminescence (AID 1645843;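 active = z-score of at least 1.8 in each of two replicates, scored against plate mean and spread of sample wells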;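 note: positive z means more ATP and so rescue of galactose-driven cybrid death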). As to conditions: complex I mutant cybrid cells, 72 h, stronger effect = higher value.
[4] abbreviates: stronger effect = lower value, cell number ratio, induced over uninduced.
[5] abbreviates: measured here: relative caspase fold change +Dox/-Dox.
Setting [6] is: measured here: total cells with miR-34 induction, stronger effect = lower value.
Setting [7] is: measured here: total cells without miR-34 induction.

Take `O=C(O)COc1cccc(-c2ocnc2-c2nc(-c3ccccc3)c(-c3ccccc3)o2)c1`: the remaining activity in assay [1] was 118% (inactive). The fold change in assay [2] (setting [4]) was 0.961 (inactive); in assay [2] (setting [5]), 0.827. In addition, the cell count in assay [2] (setting [6]) turned out to be 8540; in assay [2] (setting [7]), 8890. For the same compound, the z-score in assay [3] is 0.465 (inactive).
Consider `Nc1nc(-c2ccc(Cl)c(Cl)c2)c(-c2ccncc2)s1`, for which the remaining activity in assay [1] was 110% (inactive). Also, the results for the fold change in assay [2] (setting [4]) and in assay [2] (setting [5]) were 0.959 (inactive) and 1.23, respectively. The cell count in assay [2] (setting [6]) was 8510; in assay [2] (setting [7]), 8870. Further, in assay [3], the z-score was 1.59 (inactive).
For the compound `N[C@@H](CSS(=O)(=O)O)C(=O)O`, in assay [1], the remaining activity was 94.5% (inactive). The fold change in assay [2] (setting [4]) is 0.893 (inactive); in assay [2] (setting [5]), 0.93. Also, the cell count in assay [2] (setting [6]) amounted to 8240; in assay [2] (setting [7]), 9220. In assay [3], the z-score was -0.57 (inactive).
In the case of `O=C(O)c1ccc(/C=C2/SC(=S)N(c3cccc(C(F)(F)F)c3)C2=O)cc1`, the remaining activity in assay [1] was 83.1% (inactive). For the same compound, the fold change was 0.837 (inactive) in assay [2] (setting [4]) and 1.71 in assay [2] (setting [5]). For the same compound, the cell count in assay [2] (setting [6]) is 8080; in assay [2] (setting [7]), 9650. Moreover, the z-score in assay [3] is -0.215 (inactive).
Take `O=C(O)CCC/C=C\C[C@@H]1CO[C@H](C(F)(F)F)O[C@@H]1c1ccccc1O`: the remaining activity in assay [1] is 111% (inactive). For the same compound, the fold change was 0.924 (inactive) in assay [2] (setting [4]) and 0.777 in assay [2] (setting [5]). In addition, the cell count in assay [2] (setting [6]) was determined as 7790; in assay [2] (setting [7]), 8430. Besides, the z-score in assay [3] is 0.14 (inactive).
Consider `COc1ccc(NS(=O)(=O)c2ccc(I)cc2)cc1N1CCN(C)CC1`, for which the remaining activity in assay [1] is 112% (inactive). In addition, the fold change is 0.956 (inactive) in assay [2] (setting [4]) and 0.589 in assay [2] (setting [5]). Further, the cell count is 6570 in assay [2] (setting [6]) and 6870 in assay [2] (setting [7]). Moreover, in assay [3], the z-score was -0.545 (inactive).
As to `CN(CCc1ccc(Cl)c(Cl)c1)CCN1CCCC1`, in assay [1], the remaining activity is 108% (inactive). Besides, the fold change in assay [2] (setting [4]) was 1.01 (inactive); in assay [2] (setting [5]), 0.63. For the same compound, the cell count in assay [2] (setting [6]) came out at 8830; in assay [2] (setting [7]) it was 8750. In addition, the z-score in assay [3] is -1.06 (inactive).
With `CCS(=O)(=O)N(C)[C@H]1c2cc(C#N)ccc2OC(C)(C)[C@@H]1O` (racemic), in assay [1], the remaining activity is 119% (inactive). The fold change was 0.884 (inactive) in assay [2] (setting [4]) and 1.36 in assay [2] (setting [5]). The figures for the cell count in assay [2] (setting [6]) and in assay [2] (setting [7]) were 9180 and 10400, respectively. In addition, the z-score in assay [3] is 0.85 (inactive).
Take `O=C(c1c(O)c2ccc(Cl)cc2[nH]c1=O)C1CC1`: the remaining activity in assay [1] was 118% (inactive). For the same compound, the results for the fold change in assay [2] (setting [4]) and in assay [2] (setting [5]) were 0.973 (inactive) and 1.04, respectively. The cell count in assay [2] (setting [6]) was 8250; in assay [2] (setting [7]), 8480. In assay [3], the z-score is -0.025 (inactive).
Consider `CCCCc1nn(-c2ccccc2C(F)(F)F)c(=O)n1Cc1ccc(-c2ccccc2S(=O)(=O)NC(=O)c2sccc2C)cc1`, for which the remaining activity in assay [1] was 91.8% (inactive). For the same compound, the figures for the fold change in assay [2] (setting [4]) and in assay [2] (setting [5]) were 0.921 (inactive) and 1.21, respectively. In addition, the values for the cell count in assay [2] (setting [6]) and in assay [2] (setting [7]) were 7450 and 8080, respectively. In assay [3], the z-score was 4.89 (active).
For `CCOC(=O)C1CSC(Cc2ccc(OCc3ccc([N+](=O)[O-])cc3)cc2)N1` (centres undefined), the remaining activity in assay [1] was 95.4% (inactive). Further, the fold change is 0.923 (inactive) in assay [2] (setting [4]) and 1.54 in assay [2] (setting [5]). The cell count in assay [2] (setting [6]) was 8250; in assay [2] (setting [7]), 8940. The z-score in assay [3] was -0.58 (inactive).
In the case of `CCc1cc(C(C)=O)c(O)cc1OCCCCCC(C)(C)c1nn[nH]n1`, the remaining activity in assay [1] is 116% (inactive). Moreover, the fold change was 0.891 (inactive) in assay [2] (setting [4]) and 1.51 in assay [2] (setting [5]). Also, the cell count in assay [2] (setting [6]) was determined as 7060; in assay [2] (setting [7]) it was 7920. For the same compound, the z-score in assay [3] is -0.21 (inactive).
Turning to `CCC1(c2ncc[nH]2)Cc2ccccc2O1` (centres undefined), the remaining activity in assay [1] is 118% (inactive). Moreover, the fold change was 0.963 (inactive) in assay [2] (setting [4]) and 0.89 in assay [2] (setting [5]). The cell count in assay [2] (setting [6]) is 9330; in assay [2] (setting [7]), 9690. In addition, in assay [3], the z-score is 0.05 (inactive).
Turning to `CCCCC1CCC(c2nc(-c3ccncc3)no2)CC1` (centres undefined), the remaining activity in assay [1] is 122% (inactive). The fold change was 0.974 (inactive) and 0.949 (inactive) in assay [2] (setting [4]); 0.608 and 1.14 in assay [2] (setting [5]). Besides, the cell count is 5260 and 8140 in assay [2] (setting [6]); 5400 and 8570 in assay [2] (setting [7]). In addition, the z-score in assay [3] is -0.62 (inactive).
As to `CC1(C)CC(=O)C(C2C3=C(CC(C)(C)CC3=O)Oc3ccccc32)C(=O)C1` (centres undefined), the remaining activity in assay [1] is 120% (inactive). The fold change in assay [2] (setting [4]) was 0.884 (inactive); in assay [2] (setting [5]), 0.511. Besides, the cell count was found to be 9160 in assay [2] (setting [6]) and 10400 in assay [2] (setting [7]). In addition, the z-score in assay [3] was -0.35 (inactive).
For `CC(C)(C)n1nc(-c2cccc3ccccc23)c2c(N)ncnc21`, the remaining activity in assay [1] is 117% (inactive). Besides, the fold change was 0.947 (inactive) in assay [2] (setting [4]) and 1.81 in assay [2] (setting [5]). The results for the cell count in assay [2] (setting [6]) and in assay [2] (setting [7]) were 3180 and 3350, respectively. The z-score in assay [3] was -0.105 (inactive).
Turning to `COCCNC(=O)COc1ccc(OCCNC[C@@H](O)COc2ccccc2)cc1`, the remaining activity in assay [1] is 95.4% (inactive). Further, the fold change was 0.88 (inactive) in assay [2] (setting [4]) and 0.916 in assay [2] (setting [5]). In addition, the figures for the cell count in assay [2] (setting [6]) and in assay [2] (setting [7]) were 8400 and 9540, respectively. For the same compound, the z-score in assay [3] was 0.13 (inactive).
For `CC(C)[C@H](NS(=O)(=O)c1ccc(-c2ccc(Br)cc2)cc1)C(=O)O`, the remaining activity in assay [1] was 100% (inactive). The fold change in assay [2] (setting [4]) is 0.908 (inactive); in assay [2] (setting [5]), 1.47. Also, the cell count was 8980 in assay [2] (setting [6]) and 9890 in assay [2] (setting [7]). For the same compound, the z-score in assay [3] is 0.745 (inactive).
Regarding `N[C@H](C(=O)O)c1ccc(O)c(C(=O)O)c1`, in assay [1], the remaining activity was 98.7% (inactive). Moreover, the figures for the fold change in assay [2] (setting [4]) and in assay [2] (setting [5]) were 0.912 (inactive) and 0.711, respectively. In addition, the results for the cell count in assay [2] (setting [6]) and in assay [2] (setting [7]) were 8900 and 9760, respectively. Moreover, the z-score in assay [3] is -0.325 (inactive).
With `O[C@H](CNC[C@@H](O)[C@H]1CCc2cc(F)ccc2O1)[C@@H]1CCc2cc(F)ccc2O1`, in assay [1], the remaining activity was 101% (inactive). Further, the fold change in assay [2] (setting [4]) was 1.03 (inactive); in assay [2] (setting [5]), 0.967. Also, the results for the cell count in assay [2] (setting [6]) and in assay [2] (setting [7]) were 3230 and 3140, respectively. In addition, the z-score in assay [3] is -0.5 (inactive).
As for `CS/C(N)=C(C#N)/C(C#N)=C(\N)SC`, in assay [1], the remaining activity is 109% (inactive). The fold change in assay [2] (setting [4]) was 0.85 (inactive); in assay [2] (setting [5]), 1.19. Moreover, the cell count came to 8330 in assay [2] (setting [6]) and 9800 in assay [2] (setting [7]). Moreover, the z-score in assay [3] was -0.595 (inactive).
In the case of `CN(C)c1nc(N)c(C(=O)Nc2cccnc2)nc1Cl`, in assay [1], the remaining activity was 113% (inactive). Besides, the fold change was 0.904 (inactive) in assay [2] (setting [4]) and 1.39 in assay [2] (setting [5]). Also, the cell count was found to be 5930 in assay [2] (setting [6]) and 6560 in assay [2] (setting [7]). In assay [3], the z-score is 0.61 (inactive).
For the compound `COc1cc(OC)c(C(=O)CCCCN2CCC3(CC2)NC(=O)NC3=O)cc1NS(=O)(=O)c1ccc(C(F)(F)F)cc1`, the remaining activity in assay [1] is 118% (inactive). Further, the fold change in assay [2] (setting [4]) is 0.962 (inactive); in assay [2] (setting [5]), 0.689. Moreover, the cell count in assay [2] (setting [6]) stood at 8560; in assay [2] (setting [7]), 8900. Besides, the z-score in assay [3] was -0.165 (inactive).
For the compound `NC(C(=O)O)c1cc(O)cc(O)c1` (centres undefined), in assay [1], the remaining activity was 101% (inactive). Besides, the fold change in assay [2] (setting [4]) was 0.987 (inactive); in assay [2] (setting [5]) it was 0.844. The cell count in assay [2] (setting [6]) came out at 9310; in assay [2] (setting [7]), 9430. Further, in assay [3], the z-score was -0.435 (inactive).
